# Experimental data published in PubChem BioAssay (Tox21).
# Results filed as inconclusive are left out. Entries that show only a call come without a potency. Values without a mark were called inactive. Activity calls are given as the source filed them. The call rests on the fitted dose curve; in most records, active means well fitted inhibition curve with a large enough effect in the signal ratio in the repeat runs (not every such curve was filed as active); inconclusive means weak or mixed curves, or effect the other way; inactive means no such curve, though single readings can be large or run the other way; the % refers to the signal ratio. Where a SMILES comes first, the peptide text is derived from it.
# Target: Estrogen receptor beta (Homo sapiens) (UniProt Q92731)
# Assay: qHTS assay to identify small molecule antagonists of the estrogen receptor beta (ER-beta) signaling pathway (AID 1259378)
# Settings: ER-beta-UAS-bla HEK293T, beta-lactamase FRET ratio, 16 h; series mostly up to 92.4 µM
# Source text: National Center for Advancing Translational Sciences [NCATS]
# NIH Chemical Genomics Center [NCGC]
# U.S. Environmental Protection Agency [EPA]
# National Institutes of Environmental Health Sciences [NIEHS]
# National Toxicology Program [NTP]
# U.S. Food and Drug Administration [FDA]
# Estrogen receptor (ER), a nuclear hormone receptor, plays an important role in development, metabolic homeostasis and reproduction. Two subtypes of ER, ER-alpha and ER-beta, have similar expression patterns with some uniqueness in both types. Endocrine disrupting chemicals (EDCs) and their interactions with steroid hormone receptors like ER causes disruption of normal endocrine function. To identify the compounds that inhibit ER signaling, an ER-beta-UAS-bla GripTite cell line (Life Technologies, Madison, WI, USA) containing a beta-lactamase reporter gene under the control of an UAS response element was used to screen Tox21 10K compound library.
# Tox21 Assay Protocol Summary:
# ER-beta-UAS-bla HEK293T cells were dispensed at 2,000 cells/4 uL of assay medium containing 2% charcoal stripped FBS per well into black wall/clear-bottom 1536-well plates using a Multidrop Combi (ThermoFisher Scientific, Waltham, MA) dispenser. After the assay plates were incubated at a 37C and 5% CO2 for 6 hr, 23 nL of compounds dissolved in DMSO, positive controls or DMSO only was transferred to the assay plate by a Pintool station (Kalypsys, San Diego, CA), followed by addition of 1 uL (1nM as final concentration) of 17-beta-estradiol (E2) in assay medium using a BioRAPTR FRD (Flying Reagent Dispenser, Aurora Discovery, San Diego, CA). The plates were incubated at 37C and 5% CO2 for 16 hr. Then 1 uL of LiveBLAzerTM B/G FRET substrate was added using a Flying Reagent Dispenser, the plates were incubated at room temperature for 2 hours, and fluorescence intensity was measured by an Envision plate reader (PerkinElmer, Shelton, CT).
# Sequence of Estrogen receptor beta (Homo sapiens) (Q92731 whole entry, looked up): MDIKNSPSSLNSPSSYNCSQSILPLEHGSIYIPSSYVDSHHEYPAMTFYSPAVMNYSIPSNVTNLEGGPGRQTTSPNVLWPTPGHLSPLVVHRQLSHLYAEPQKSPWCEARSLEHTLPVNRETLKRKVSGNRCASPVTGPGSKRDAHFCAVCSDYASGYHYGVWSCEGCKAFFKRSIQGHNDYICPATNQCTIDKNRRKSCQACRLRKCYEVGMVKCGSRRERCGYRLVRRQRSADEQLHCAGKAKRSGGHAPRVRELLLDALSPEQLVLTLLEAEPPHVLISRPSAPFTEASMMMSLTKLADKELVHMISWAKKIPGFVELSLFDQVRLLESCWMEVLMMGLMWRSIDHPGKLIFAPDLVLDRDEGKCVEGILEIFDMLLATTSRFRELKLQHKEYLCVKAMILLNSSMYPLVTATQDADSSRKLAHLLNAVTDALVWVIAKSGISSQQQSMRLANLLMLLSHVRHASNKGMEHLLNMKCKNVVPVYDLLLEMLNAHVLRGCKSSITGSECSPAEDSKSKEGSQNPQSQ
SMILES,"activity, negative = inhibition",Potency
CC1(C)CC(OC(=O)CCCCCCCCC(=O)OC2CC(C)(C)NC(C)(C)C2)CC(C)(C)N1,-12.7% [at 19 µM],–
CCC(C)C(C)=O (stereo not given),–,inactive
N[C@@H](Cc1ccc(O)cc1)C(=O)O,-4.71% [at 8.39 µM],–
C/C(CC(C)C)=N\O,–,inactive
C=CC(=O)OCC1CCCO1 (stereo not given),–,inactive
Cc1cc(C)c(C(=O)O)c(C)c1,–,inactive
CC(C)C1OCCN1CCOC(=O)NCCCCCCNC(=O)OCCN1CCOC1C(C)C (stereo not given),–,inactive
Cn1c(=O)c2[nH]c(Br)nc2n(C)c1=O,–,inactive
CC(C)Cn1cnc2c1c(=O)n(C)c(=O)n2C,–,inactive
CC(=O)O[Si](C)(OC(C)=O)OC(C)=O,–,inactive
CC(C)Nc1ccccc1,–,inactive
CC(C)=CCC/C(C)=C/COC=O,–,inactive
C=CC/C=C/C,–,inactive
CC12CCC(C1)C(C)(C)C2O (stereo not given),–,inactive
COc1cc2c(cc1OC)CN(C(=O)[C@H](C)N[C@@H](CCc1ccccc1)C(=O)O)[C@H](C(=O)O)C2,–,inactive
CC(C)OC(=O)OCOP(=O)(CO[C@H](C)Cn1cnc2c(N)ncnc21)OCOC(=O)OC(C)C,–,inactive
O=C(O)CNC(=O)CNC(=O)CNC(=O)CSC(=O)c1ccccc1,–,inactive
CCOc1ccccc1OCC1CNCCO1 (stereo not given),–,inactive
O=C(Cl)c1ccccc1[N+](=O)[O-],–,inactive
CC(=O)CC(=O)OC(C)(C)C,–,inactive

SMILES,"activity, negative = inhibition",Potency
CC1(C)Oc2ccc(C#N)cc2[C@@H](N2CCCC2=O)[C@@H]1O,–,inactive
CCCCCCCCCOC(=O)c1ccccc1C(=O)OCCCCCCCCC,–,inactive
CCCCCCCCCCCCCCCCCC#N,–,inactive
CC1(C)[C@H]2CC[C@](C)(C2)[C@H]1O,–,inactive
CC(C)NC(=O)c1ccc(C=O)cc1,–,inactive
CCCC(=O)Nc1ccc(OCC(O)CNC(C)C)c(C(C)=O)c1 (stereo not given),–,inactive
O=C1CCCCO1,–,inactive
CCCCSCCCC,–,inactive
CC(=O)c1cc(C)oc1C,–,inactive
COC(=O)c1cccc(Cl)c1,–,inactive
OC1(c2ccc(Cl)cc2)CCNCC1,–,inactive
CC(=O)N[C@@H](CO)C(=O)N[C@@H](CC(=O)O)C(=O)N[C@@H](CCCCN)C(=O)N1CCC[C@H]1C(=O)O (Ac-SDKP-OH),–,inactive
Cc1ccc(C)c([N+](=O)[O-])c1,–,inactive
CN(C)C(C)(C)CO,–,inactive
Cc1cccc(Cl)c1,–,inactive
CCCCCC/C=C/C(=O)OC,–,inactive
O=C(O)CCCCCC(=O)O,–,inactive
CCCC(CC)c1ccccc1 (stereo not given),–,inactive
CCn1cc(C(=O)O)c(=O)c2cnc(N3CCCC3)nc21,15.3% [at 8.39 µM],–
CO/N=C(/C(=O)N[C@@H]1C(=O)N2C(C(=O)[O-])=C(C[n+]3ccn4ncccc43)CS[C@H]12)c1nsc(N)n1,–,inactive
